Hits are enriched below; roughly 21% of the tested compounds scored in any of these assays.
D3 ag: agonists of human D3 dopamine receptor; P35462; D3R DiscoveRx beta-arrestin cells, luminescence, 90 min; max activation, %; 410,000 compounds, 0.58% hits; in the data active = max activation above about 30%
Target sequence (P35462 whole entry, looked up): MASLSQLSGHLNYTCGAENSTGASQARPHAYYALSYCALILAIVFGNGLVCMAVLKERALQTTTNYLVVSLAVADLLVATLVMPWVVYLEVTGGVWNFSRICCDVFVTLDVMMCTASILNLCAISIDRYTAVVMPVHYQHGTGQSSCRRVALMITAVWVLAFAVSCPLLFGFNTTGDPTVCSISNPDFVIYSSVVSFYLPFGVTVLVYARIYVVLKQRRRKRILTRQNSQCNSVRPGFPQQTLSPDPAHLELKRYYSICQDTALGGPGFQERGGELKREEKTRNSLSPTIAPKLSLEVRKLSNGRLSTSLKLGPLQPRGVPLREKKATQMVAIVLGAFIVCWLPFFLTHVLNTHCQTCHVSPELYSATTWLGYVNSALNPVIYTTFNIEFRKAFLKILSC
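Agonist mode: compounds and dopamine controls were applied to plated cells for 90 min at 37 degrees C after an overnight attachment at 1500 cells/well. Luminescent read-out followed 30 - 60 minutes at room temperature with DiscoveRx detection reagent.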
ClpP mod: qHTS Assay for Activators of ClpP; 340,000 compounds, 1.9% hits; Potency, µM (highest dose often 57.5 µM); purified B. subtilis ClpP, FRET peptide cleavage, 20 min; AID 651965, 2013; ATP-dependent Clp protease proteolytic subunit (Bacillus subtilis (strain 168)), P80244; active = well fitted falling curve with a large enough effect; inconclusive = small, poorly fitted or top-dose-only effect; inactive = no such curve, though single readings can be large or run the other way; note: the source files actives as falling curves though it sought activators and does not explain the sign; nearly all actives have a fitted effect of over 65% in size
Target sequence (P80244 whole entry, looked up): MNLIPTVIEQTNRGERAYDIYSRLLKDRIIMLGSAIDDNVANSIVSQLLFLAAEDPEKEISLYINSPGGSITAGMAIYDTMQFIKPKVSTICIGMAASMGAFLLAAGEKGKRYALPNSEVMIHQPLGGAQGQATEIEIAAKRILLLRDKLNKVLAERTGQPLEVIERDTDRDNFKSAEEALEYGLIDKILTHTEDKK
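FRET quenching reversal measured ClpP activation: 10 microg/mL B. subtilis ClpP at pH 8 with the FRET-FV decapeptide, read at 430 nm after 320 nm excitation. The 20-min minus 0-min signal was scaled between DMSO/no-enzyme wells and ADEP (5.8 microM final).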
IL1B secr inh: blocks inflammasome-driven IL-1 beta release; THP-1 LPS/ATP IL-1B secretion, AlphaLISA, 16 h; stronger effect = lower value; activity change, % at 57.5 µM; 360,000 compounds, 4.7% hits; in the data active = activity change below about -50%; inconclusive = mostly about -30% to -49%
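Secreted IL-1B measured by AlphaLISA bead assay after 16 h compound exposure of THP-1 cells; compounds (final up to 57.5 uM) added 1 h before LPS (250 ng/mL) and ATP (1.25 mM) stimulation; lower signal means less secretion.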
TDP1 cell noCPT: qHTS for Inhibitors of human tyrosyl-DNA phosphodiesterase 1 (TDP1): qHTS in cells in absence of CPT; DT40 Tdp1-/- hTDP1 cells, no CPT, ATP luminescence, 48 h; Potency, µM (series often up to 46.2 µM), actives largely listed as inhibitors; 420,000 compounds, 15% hits; AID 686978, 2013; note: nearly all actives have a fitted effect of over 55% in size
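No-CPT arm: Tdp1-/-;hTDP1 DT40 cells (400/well) plus compounds, incubated ≥48 hr at 37 °C. Readout CellTiter-Glo luminescence.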
DT40 TDP1 CPT: growth inhibition of DT40 Tdp1-/-;hTDP1 cells with camptothecin (screen for TDP1 inhibitors); chicken DT40 Tdp1-/-;hTDP1 cells + 20 nM CPT, ATP luminescence, 48 h; Potency, µM (doses to about 46.2 µM), most hits filed as inhibitors; 420,000 compounds, 12% hits; AID 686979; note: nearly all actives have a fitted effect of over 55% in size
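Chicken DT40 Tdp1-/- cells complemented with human TDP1, 400 cells/well, exposed to compounds plus 20 nM camptothecin for at least 48 h at 37 C; viability read as ATP content by CellTiter-Glo luminescence.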
D3 antag: blocks the human D3 dopamine receptor; D3R cells, DiscoveRx beta-arrestin luminescence, antagonist mode; stronger effect = lower value; max response, negative = inhibition, %; 360,000 compounds, 2.5% hits; AID 652054; in the data active = max response below about -50%; inconclusive = no clear call, values can overlap the other calls
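Cells expressing the human receptor were seeded at 1500 cells/well, incubated overnight at 37 degrees C in 5% CO2, then exposed to library compounds with dopamine controls for 90 minutes at 37 degrees C before luminescent detection.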
Of the large screens only hits and unclear results are named; the others gave an inactive call. Unless noted, calls come from the whole dose curve; as a rule, active = well fitted inhibition curve with a large enough effect; inconclusive = small, poorly fitted or top-dose-only effect; inactive = flat fitted curve, though single readings scatter.

CN(C)c1cnn(-c2ccccc2)c(=O)c1Cl	none
COc1ccc(C(=O)N2CC(c3ccc(Cl)cc3)CC2=O)cc1 (stereo not drawn)	none
CCOC(=O)N1CCN(C2CC(=O)N(c3ccc(Oc4ccccc4)cc3)C2=O)CC1 (stereo not drawn)	D3 ag 53
CNc1ccnc(-c2ccccc2C(F)(F)F)n1	none (no result: D3 ag, ClpP mod, IL1B secr inh, D3 antag)
CCCc1n(CC(O)COCc2ccccc2)c2ccccc2[n+]1C (stereo not drawn)	TDP1 cell noCPT 23µM, DT40 TDP1 CPT 23µM (no result: ClpP mod)
CC(C)OCCCNC(=O)c1ccc(-n2c(-c3ccccc3)cc3c2CCCC3)cc1	TDP1 cell noCPT 16µM, DT40 TDP1 CPT inconclusive (no result: IL1B secr inh, D3 antag)
Cc1ccc(NC(=O)N(Cc2ccco2)C(C)c2ccco2)cc1C (stereo not drawn)	TDP1 cell noCPT 23µM, DT40 TDP1 CPT inconclusive, D3 antag inconclusive
COc1ccc(Cl)cc1-c1nc(SCC(N)=O)n[nH]1	none (no result: ClpP mod)
O=[N+]([O-])c1ccc2c(c1)CO[C@@]21O[C@H](CCO)C[C@H](O)[C@H]1O	TDP1 cell noCPT inconclusive
CCn1c(C)c(C)c2cc(C(=O)NCCCN3CCCC3)ccc21	none
Oc1ccc(/C=C/c2nc(-c3ccccc3O)n(-c3ccccc3)n2)cc1	IL1B secr inh -66, TDP1 cell noCPT inconclusive, DT40 TDP1 CPT inconclusive
CCOc1ccc(C2Sc3ccccc3NC3=C2C(=O)OC3)cc1 (stereo not drawn)	TDP1 cell noCPT inconclusive, DT40 TDP1 CPT inconclusive
CCc1ccc(N2C(=O)c3sc4nnc(-c5ccccc5)c(=O)n4c3C2=O)cc1	TDP1 cell noCPT 13µM, DT40 TDP1 CPT 12µM
Cc1ccccc1-c1cc2nc(NCc3cccnc3)n(C)c(=O)c2s1	TDP1 cell noCPT inconclusive, DT40 TDP1 CPT inconclusive
OCCn1cnc2c(SCc3ccccc3)ncnc21	none (no result: ClpP mod)
O=C1OCCN1C(=O)[C@H]1[C@H](c2ccccc2)C(c2cccc(Cl)c2)=NN1c1ccccc1	D3 ag 39
COc1ccc(-c2ccc3nnc(SCC(=O)NCC4CCCO4)n3n2)cc1 (stereo not drawn)	ClpP mod inconclusive
CCCCCC(=O)N/N=C/c1ccc(N(C)C)cc1	ClpP mod 28µM
O=C(O)c1cccc(-c2nnn(Cc3ccccc3)n2)c1	D3 antag inconclusive
O=C(O)c1ccc(N2C(=O)/C(=C/C=C/c3ccccc3)SC2=S)cc1	none
CC(C)CCNC(=O)c1ccc2c(c1)NC(=O)C(C(C)C)N2 (stereo not drawn)	none (no result: IL1B secr inh, D3 antag)
CCOc1ccccc1CNCc1ccc(F)cc1	IL1B secr inh -51, TDP1 cell noCPT inconclusive (no result: ClpP mod)
CCOc1ccc(S(=O)(=O)NN2Cc3ccccc3C2=N)cc1	none
O=C(Nc1cccnc1)Nc1cccc(F)c1	TDP1 cell noCPT 13µM, D3 antag inconclusive
CC(C)c1ccc(N2C(=O)CS(=O)(=O)C23C(=O)N(Cc2cccc(F)c2)c2ccccc23)cc1 (stereo not drawn)	TDP1 cell noCPT inconclusive, DT40 TDP1 CPT inconclusive (no result: IL1B secr inh, D3 antag)
Cc1ccc(C(=O)NC(=S)Nc2ccc(S(=O)(=O)N3CCN(C)CC3)cc2)cc1	TDP1 cell noCPT 20.6µM, DT40 TDP1 CPT 16.4µM
O=C(NC1CC(=O)N(c2ccccc2)C1)c1ccc(S(=O)(=O)N2CCCCC2)cc1 (stereo not drawn)	none (no result: IL1B secr inh, D3 antag)
CCN(CC)CCNC(=O)C12CC3CC(CC(C3)C1)C2	D3 antag -63
CCc1cccc(NC(=O)CN(C)S(=O)(=O)c2ccc3c(c2)n(C)c(=O)c(=O)n3C)c1	none (no result: IL1B secr inh, D3 antag)
CN(Cc1ccccc1)C(=O)COC(=O)c1cc(=O)[nH]c2ccccc12	ClpP mod inconclusive
CC(=O)c1ccc(OC(C)C(=O)OCC(=O)NCCc2ccccc2)cc1 (stereo not drawn)	none

Source: PubChem BioAssay
